Compound activity (PubChem)
BH1578 lux ind = induces V. cholerae light production without autoinducers | V. cholerae BH1578 lux reporter, luminescence, 6 h | activation, % at 18.7 µM | actives 0.16% (n = 350,000) | AID 588436; in the data active = activation mostly above about 9.7%, no sharp cut-off
Mtb FBA inh = Mtb fructose-bisphosphate aldolase inhibition; P9WQA3; inhibition, % at 1 µM; actives 2.3% (n = 360,000); purified M. tuberculosis FBA, fluorescence read-out; in the data active = inhibition above about 27%;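 also: 0% = vehicle and 100% = reference inhibitor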
Target sequence (P9WQA3 whole entry, looked up): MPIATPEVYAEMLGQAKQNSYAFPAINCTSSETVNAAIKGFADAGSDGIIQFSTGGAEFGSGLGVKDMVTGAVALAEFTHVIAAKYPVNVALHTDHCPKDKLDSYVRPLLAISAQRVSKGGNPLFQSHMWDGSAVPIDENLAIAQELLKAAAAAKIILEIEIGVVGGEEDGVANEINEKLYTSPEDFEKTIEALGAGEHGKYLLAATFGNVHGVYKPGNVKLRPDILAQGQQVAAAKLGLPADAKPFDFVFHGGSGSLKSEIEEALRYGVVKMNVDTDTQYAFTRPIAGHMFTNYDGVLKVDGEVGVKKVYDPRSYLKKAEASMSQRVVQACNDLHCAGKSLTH
GDH-TPI counter = counter-screen for M. tuberculosis FBA inhibitors: GDH-TPI coupled enzymes | inhibition, % at 4.8 µM | actives 1.2% (n = 360,000) | GDH-TPI coupled enzyme counterscreen, NADH absorbance;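 also: 0% = DMSO wells and 100% = wells lacking the enzyme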
CCHF vOTU inh = blocks the CCHF virus ovarian tumor domain protease | CCHFV vOTU protease, Pep-AMC fluorescence | inhibition, % at 11.5 µM | actives 0.55% (n = 370,000); also: 0% = vehicle wells with enzyme and 100% = no enzyme wells
* marks the source's active call; other numbers are inactive results; i = inactive; . = not tested or not shown; + = active, no number. Rows were chosen to be rich in hits. Some 3.9% of all compounds tested hit in one or more screens of this group. Rule as the data show it, unless noted: active = inhibition above about 30%; inactive = the rest.

SMILES	BH1578 lux ind	Mtb FBA inh	GDH-TPI counter	CCHF vOTU inh
COc1ccc(C=NNc2nc3c([nH]2)c(=O)n(C)c(=O)n3C)cc1	-2	-1	34*	7
CCOC(=O)c1ccccc1OCc1cc(/C=N/NC(=O)c2ccncc2)ccc1OC	-1	3	38*	4
COc1ccc(/C=N/NC(=O)c2ccc(NC(=O)c3cccc([N+](=O)[O-])c3)cc2)c(C(=O)O)c1OC	i	2	31*	24
c1ccc(-c2ccc(-c3ccccn3)s2)nc1	i	+	29	-215
O=C(O)c1cn(-c2ccc(N3CCCC3)c(F)c2)c2c(F)c(F)c(F)cc2c1=O	1	1	2	7
Oc1oc(-c2ccccc2)nc1C=NCc1ccccc1	i	-4	49*	3
CN1CC=C2C(C#N)=C(N)C(C#N)(C#N)C(c3ccncc3)C2C1 (stereo not drawn)	i	20	7	.
Nc1nccnc1C(=O)OCC(=O)N1CCN(S(=O)(=O)c2ccc(Cl)cc2)CC1	2	148*	8	-117
COC(=O)c1ccnc(/C=N/O)c1	-2	-2	-12	4
CCNC(=O)C1(C)CCN(C(=O)c2cc(F)cc(F)c2)C1 (stereo not drawn)	-1	0	5	7
CCc1cc(=O)oc2c(C)c(O)c(CN3CCCCC3)cc12	-1	+	32*	-311
COc1ccc(CN2CCC(C)(Oc3ccc4c(c3)OCO4)C2)c2ccccc12 (stereo not drawn)	i	-2	10	5
COc1ccc2cc3cc(C(=O)NCCCN4CCC(C)CC4)oc3nc2c1	0	+	32*	.
CCOC(=O)c1[nH]c2ccc(OC)cc2c1NC(=O)NC(C)C	-5	35*	2	-23
COc1cc(C2Nc3ccc4ncccc4c3C3=C2C(=O)CCC3)ccc1O (stereo not drawn)	0	7	17	14
CCOC(=O)c1ccc2nc(NC(=O)c3cccs3)sc2c1	-1	25	38*	19
Cc1cccc(C(=O)N/N=C/c2ccccn2)c1	0	0	-1	-21
CCN1CCN(C(=O)c2cc(COc3c(C)cccc3C)on2)CC1	0	-1	2	1
Cc1cc([N+](=O)[O-])nn1Cc1ccc(C(=O)N/N=C/c2ccc(O)cc2O)cc1	0	-1	44*	11
O=C(OCC(O)C(O)C(O)C(SCc1ccccc1)SCc1ccccc1)c1ccccc1 (stereo not drawn)	-1	9	8	5
Fc1ccc(Cn2ccc(-c3cnc(-c4ccccc4)s3)n2)cc1	-2	142*	12	-30
COCCCn1c(=NC(C)=O)c(C#N)cc2c(=O)n3cccc(C)c3nc21	i	+	-1	-92
O=C(NCCC1=CCCCC1)C1CCN(S(=O)(=O)c2ccccc2[N+](=O)[O-])CC1	.	.	.	-5
OCCN1CCN(c2ncnc3c2sc2nc(N4CCOCC4)c4c(c23)CCC4)CC1	0	20	44*	1
CN(C)c1nc(NCc2ccccc2)nc(Oc2ccc(=O)[nH]n2)n1	17*	-2	-11	-3
SMILES	BH1578 lux ind	Mtb FBA inh	GDH-TPI counter	CCHF vOTU inh
CCOc1ccc(C2C(C(=O)OC)=CN(CCOC)C=C2C(=O)OC)cc1	2	+	8	-296
CC(=O)c1c(C)[nH]c(C(=O)NCCc2ccccc2)c1C	i	0	15	-5
S=C(Nc1ccc(Br)cc1Cl)Nn1cnnc1	0	-3	3	-2
O=C(N/N=C/c1ccc([N+](=O)[O-])cc1)c1cc(C2CC2)[nH]n1	1	-1	35*	16
COCCNC(=O)/C(C#N)=C/c1cccs1	i	0	48*	1
COc1ccc(OC)c(-c2nnc3n2N=C(c2ccc(OC)c(OC)c2)CS3)c1	-1	2	34*	18
COc1cc(/C=N/NC(=O)c2cccc([N+](=O)[O-])c2)ccc1O	i	-2	16	-3
CCOC(=O)CNC(=O)C(Cc1ccc2c(c1)OCO2)NC(C)=O (stereo not drawn)	.	.	.	1
CCC(CC)C(=O)N1N=C(c2ccc(NS(C)(=O)=O)cc2)CC1c1ccccc1 (stereo not drawn)	-1	+	23	-89
CC(C)c1nnc2c(N(C)S(=O)(=O)c3ccccc3)nc3ccccc3n12	i	-1	3	11
CSc1nc(N2CCOCC2)c2c(c1C#N)CCCCC2	0	25	3	-9
NC(=O)C1CCN(C(=O)COc2ccc3c(c2)oc(=O)c2ccccc23)CC1	0	112*	8	-101
COc1ccc(CCn2c(-c3cccc([N+](=O)[O-])c3)nc3nc4ccccc4nc32)cc1OC	-1	2	-1	0
O=[N+]([O-])c1cc(-n2cnnn2)c(O)c([N+](=O)[O-])c1	0	-3	31*	3
COCCNC(=O)CSc1nnc(-c2ccccc2F)n1Cc1ccccc1	2	0	6	-12
COC(=O)c1cc(C(=O)N2CCN(c3cccc(Cl)c3)CC2)cc([N+](=O)[O-])c1	0	5	7	-10
Cc1nc(C/C(=N\Nc2ccccc2)c2ccc(O)cc2O)cs1	-1	-4	9	-1
COC(=O)Cc1c(C)c2ccc(OCC(=O)N3CCOCC3)cc2oc1=O	-1	123*	26	-39
CCCCc1nnc(NC(=O)c2ccc3[nH]c(=O)c(=O)[nH]c3c2)s1	-1	18	46*	5
Cc1c(-n2c(SCC(=O)C(C)(C)C)nc3ccccc3c2=O)c(=O)n(-c2ccccc2)n1C	0	145*	8	-8
Cc1cc(N(CCCl)CCCl)ccc1/C=N/NC(=O)c1ccco1	i	0	49*	16
CS(=O)(=O)N1Cc2ccccc2CC1C(=O)OCC(=O)NCCc1ccc(S(N)(=O)=O)cc1 (stereo not drawn)	i	-2	-11	-16
O=C(/C=C/c1cccc(Cl)c1)NCc1cccs1	i	0	-6	-3
Cc1cc(C)n(C(=O)c2cc3sccc3[nH]2)n1	0	0	33*	-1
CC(/C=C/c1ccccc1)=N\NC(=O)c1ccncc1	i	-1	18	6
SMILES	BH1578 lux ind	Mtb FBA inh	GDH-TPI counter	CCHF vOTU inh
Cc1cccc(C)c1NC(=S)N1CCC(c2ccccc2)C1 (stereo not drawn)	0	-4	-5	-9
CCOc1ccccc1C(=O)NCC(=O)NNC(=O)c1cccc(S(=O)(=O)Nc2ccc(OC)cc2)c1	536*	0	4	5
N=c1c(C(=O)NCC2CCCO2)cc2c(=O)n3ccccc3nc2n1C1CCCCC1 (stereo not drawn)	0	+	1	-142
CC1CCN(CCCNC(=O)c2coc3nc4ccccc4nc23)CC1	.	+	8	-172
Cc1ccc(-n2[nH]c(C)c(C=Nc3ccc4[nH]c(=O)[nH]c4c3)c2=O)cc1	0	-2	22	3
COc1ccc(-c2cc(-c3ccccc3)nc(Cl)n2)cc1OC	i	12	33*	-11
